Measurements reported in the supplement of paper PMC6555819.

Tested on: VDR:RXRa (NR concentration 270 nM, RXRa partner concentration 90 nM)
Assay: PBM binding z-score (relative to random genomic background probes); higher = stronger binding; sequences stand for … in GC…GCGATTGACAGCGTAGAATGAAGG
Protocol: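 Protein-binding microarray (Agilent 4x180K custom design, double-stranded 60-nt probes: 5' GC cap, 34-nt variable region, 24-nt constant primer region; full probe sequence given). Purified or IVT nuclear receptor:RXRα heterodimers (3:1 NR:RXRα, mostly 270:90 nM) or homodimers were incubated for 1 h in PBS with 2% milk and no ligand, then detected with Alexa488 antibodies. Fluorescence from o1-orientation probes (~5 replicates averaged) was converted to z-scores against 500 random hg19 background probes. Variable regions are seed direct-repeat (DR0–DR5) sites, all their single-nucleotide variants and half-site ablations.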

Row | Sequence | PBM binding z-score
1 | TCTTGTAGATCAGCTGGTTAAGAAAGCTGGCCAA | -0.152
2 | CCTTACGGGTGACGAGGTTATAGCACGACGAGCG | 0.935
3 | AGAATGAGGTTATAGGTAGATCAGGGAAGAAAGT | 1.44
4 | CCGAGTAGGTTAGGGGGCATTCAGGCAACGGTGA | 2.93
5 | CGACCTAGGTCATTGACAGGACAGTGAATAGTAA | 2.97
6 | GCTCGGAGGACAAGGTCAGAGCGTTGTCCGTAGA | 1.67
7 | CAAACTGGGTCACCGGAAGGTCAAAGTCCGCATG | 5.93
8 | GCTTACGGGTCAAAGGTTCTAGCATGAATAGAAT | 4.42
9 | GCCGACAGGTGAAACGCAGGTAACTCAGGGTGGC | -0.543
10 | GGAACGAGGGCAAGCTGATAGCAGAGTTTGATGG | 0.0958
11 | TAGCCTAGGTCATCCAGGGGCCAGTATAGAAAGC | 3.1
12 | AGAACGAGGCCAATGAGTTGATAGCACGGGTGGC | 3.09
13 | ATCTCTAGGTAACGAAGTTCAGTGAATGCCGAAC | 2.56
14 | CAGCCTAGGTCAGGGCCAGTGTAGGAGGAACGTT | 0.257
15 | GCAGACAGGTGGAACGCAGGTAACTCAGGGTGGC | -0.675
16 | GCATATAGGGAATACAAGGTGAAAGTCCGATTGT | 0.0593
17 | GGAACGAGGGCATTCGAGTTGATTGCATGGCGAT | 3.81
18 | CCGACTGGGGCATAAGGTTACCACAAGCCAGCCC | 0.105
19 | CGTCCAAGGGCAAGGTCAGTGAAAGAGACTCGAA | 1.59
20 | GATACAGGGACAAGGCCAGAGTACGCGTATTGAT | -0.523

Row | Sequence | PBM binding z-score
21 | TCTTGTGGATCAACAGGAGGTTAAGAAAGATCGA | 0.329
22 | AGTCGAAGTTCATCTAGGTAACGTAAGATATGCT | 3.51
23 | TGAATGAGGTTACAAGATCAGGGAACGTTGCAAA | 0.984
24 | GCATATAGGTAATACAAGGTTAAAGTCCGATTGT | 1.6
25 | TTACCAAGGTGAAAGGTCGTGGATGCACGCCTTG | 3.28
26 | CCAGACAGGTGAAAAGTAACTCAGTCTGGTACGC | 0.113
27 | GCTCGAAGGACAAGGTCAGAGCTTTGTCCGTAGA | 1.31
28 | ATCGAAAGGTCGTGAGGTGAGTATACAGAAAGGC | 3.69
29 | CATAGAGGGTCAGCTAGGCCAGAGTAGGGACGGC | 2.69
30 | AATACAGGGTCATCGTAGGCCAGAATACGCACAG | 5.15
31 | CCTACTGGGCCACGAAAGGTCATTGTTTCAGTGA | 4.25
32 | TCCTATAGGTAAAAGGTGAAAGTCGGTGTGGTAA | 1.17
33 | ATCTCTAGGTACGACTCAGTTCAGTGAAGAACGC | 1.28
34 | ATAGACAGGTGATGAAGGTAACTCAGGCTATCAT | 0.166
35 | ATCGAAAGGTCGAGATGAGTATAGAGAAAGGGAA | 2.4
36 | CTTTACGGGTCACTCCAGGTTATAGCATCGGAGT | 4.46
37 | TCACATAGGTAAACAGGTGAAAGTCCGTAAGTTA | 0.849
38 | CGAACGAGGGCATGAGTTGATTGCAAATGCCGAT | 1.66
39 | TTAATGAGGTTAAAGATCAGGGAACGTGGCGTCG | 2.4
40 | TCTTGTAGATCAAGCAGGTTAAGTAAGCCTGAGT | 0.507
